A selection: hits, their analogues and other compounds. The true share with any hit is near 21%.
Pf growth 48h: Primary qHTS for delayed death inhibitors of the malarial parasite plastid, 48 hour incubation; P. falciparum luciferase growth in erythrocytes, 48 h; 5.9% of 310,000 active; Potency, µM (highest dose often 28.7 µM), without a hit: top-dose activity change, negative = inhibition, hits mostly inhibitors; AID 504832, 2011; also: potency is read from the fitted curve at half-maximal effect; % is scaled to controls: 0 for no effect and ±100 for the full control effect
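A one-generation exposure of luciferase-tagged malaria parasites in RPMI 1640/Albumax erythrocyte culture, 37 C and 5% CO2. Inhibition is inferred from decreased luminescence after adding detection reagent.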
Shiga toxin inh: A qHTS for Small Molecule Inhibitors of Shiga Toxin; Vero cells, Shiga toxin protein synthesis inhibition reporter; inhibition, % at 38.7 µM; 9.2% of 290,000 active; in the data active = inhibition mostly above about 28%, no sharp cut-off; inactive = mostly below about 43%; also: 0% is about no effect
Pf growth 96h: Primary qHTS for delayed death inhibitors of the malarial parasite plastid, 96 hour incubation; P. falciparum luciferase reporter growth, 96 h; 6.9% of 320,000 active; Potency, µM (titrated, usually from 28.7 µM), without a hit: at the highest dose activity change, negative = inhibition, usual class: inhibitors; AID 504834, 2011; also: potency is read from the fitted curve at half-maximal effect; % is scaled to controls: 0 for no effect and ±100 for the full control effect
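Erythrocytes infected with luciferase-expressing P. falciparum were dispensed at 2% hematocrit and 0.05% parasitemia (final), then incubated with compounds 96 hours at 37 C in 5% CO2. Luminescence after detection reagent addition reported growth.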
CHX counter: Cycloheximide Counterscreen for Small Molecule Inhibitors of Shiga Toxin; cell reporter, cycloheximide protein synthesis inhibition counterscreen; max response, %; 12% of 300,000 active; AID 2314, 2010; in the data active = max response mostly above about 13%, no sharp cut-off; inactive = mostly below about 14%; also: read at 38.3 µM for the half of the compounds with a filed dose; 0% is about no effect
NS1 inh: qHTS Assay for Inhibitors of Influenza NS1 Protein Function | Potency, µM (top dose mostly 46.1 µM), inactives show at the top dose activity, positive = more growth | 0.4% of 270,000 active; calls by dose curve; also: potency is read from the fitted curve at half-maximal effect; actives are rising curves; nearly all actives have a fitted effect of over 50% in size
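Compounds were scored for reversing the slow growth caused by influenza A NS1 in S. cerevisiae, measured by optical density at 600 nm. Assay medium contained 2% galactose at pH 6.0; NS1-free yeast of the same strain were the positive control.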
Sm TGR inh: qHTS Assay for the Inhibitors of Schistosoma Mansoni Peroxiredoxins. Schistosoma mansoni thioredoxin glutathione reductase (TGR), Q962Y6. purified TGR, DTNB reduction, TNB absorbance 405 nm. Potency, µM (series often up to 114 µM), without a hit: top-dose activity change, negative = inhibition, hits mostly inhibitors. 3% of 360,000 active. AID 485364, 2010; also: potency is read from the fitted curve at half-maximal effect; % is scaled to controls: 0 for no effect and ±100 for the full control effect; nearly all actives have a fitted effect of over 60% in size
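Kinetic colorimetric format: TGR-catalysed, NADPH-driven DTNB reduction monitored via TNB absorbance. Enzyme dispensed at 20 nM; compound exposure 15 min at room temperature before reaction start.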
Active calls of the source: *; [ ] = dose if it differs, or a comment. Unless noted, calls follow the shape of the dose curve; as a rule, active = well fitted curve in the direction sought with a large enough effect; inconclusive = small, poorly fitted or top-dose-only effect, or another doubt; inactive = no such curve, though single readings can be large; an effect the other way counts as inactive or inconclusive.

Screening CC(C)(C)N1C(=O)[C@H]2[C@@H](c3ccc(Br)cc3)N3C(=O)N(c4cccc(F)c4)C(=O)[C@@]3(Cc3ccccc3)[C@H]2C1=O returned Pf growth 48h 5.22µM*, Pf growth 96h 4.65µM* and Sm TGR inh 1.0%.
For COc1ccc(N2CCN(C(=O)NC34CC5CC(CC(C5)C3)C4)CC2)cc1 the results were Shiga toxin inh -15.5, Pf growth 96h 5.22µM*, CHX counter -5.2, NS1 inh -8.3% and Sm TGR inh -15.6%.
Screening CCCCN(CC)C(=O)c1cc2cc3ccc(OC)cc3nc2o1 returned Pf growth 48h 11.7µM*, Shiga toxin inh 80.0*, Pf growth 96h 5.22µM*, CHX counter 27.3*, NS1 inh -14.8% and Sm TGR inh 6.2%.
Screening CCOC(=O)[C@H]1[C@H]2COc3cc(OC)ccc3[C@@H]2N2C(=O)c3ccc(F)cc3NC(=O)[C@@]12C returned Pf growth 48h inconclusive, Pf growth 96h inconclusive and Sm TGR inh 7.0%.
S=C(c1ccc(-c2ccc(Cl)cc2Cl)o1)N1CCCC1 was read as Pf growth 48h inconclusive, Shiga toxin inh 22.5, Pf growth 96h inconclusive, CHX counter 17.7*, NS1 inh 2.7% and Sm TGR inh -25.2%.
`O=C(OCc1cnc(Cl)s1)c1cccc(Cl)c1` gave Pf growth 48h -15.3%, Shiga toxin inh 3.0, Pf growth 96h 53.6%, CHX counter 5.3, NS1 inh -16.4% and Sm TGR inh 10.6%.
For COc1ccc(CCNC(=O)CSc2nc(O)cc(=O)[nH]2)cc1OC the results were Pf growth 48h 3.29µM*, Shiga toxin inh -10.1, Pf growth 96h 43.4%, CHX counter -2.6, NS1 inh inconclusive and Sm TGR inh -1.0%.
Screening CCOc1ccc(OCCCC(=O)NC2=NCCS2)cc1 returned Pf growth 48h 0.5%, Shiga toxin inh -18.6, CHX counter -6.7, NS1 inh 3.3% and Sm TGR inh -0.4%.
For Cc1ccc(S(=O)(=O)N(C)C)cc1NC(=O)COC(=O)/C=C/c1ccc2c(c1)OCO2 the results were Pf growth 48h 4.8%, Shiga toxin inh 39.9, Pf growth 96h inconclusive, CHX counter 17.2* and Sm TGR inh -4.3%.
For COC(=O)N1CCN(c2ccc(Cl)c(Cl)c2)CC1 the results were Pf growth 48h 25.0%, Shiga toxin inh -7.8, CHX counter 6.2, NS1 inh -40.3% and Sm TGR inh 0.1%.
For Cc1ccc(C(=O)Oc2ccc3c(c2)ncn3C)cc1 the results were Pf growth 48h 16.6%, Shiga toxin inh 98.5*, Pf growth 96h -26.2%, CHX counter 49.4*, NS1 inh -51.4% and Sm TGR inh 14.5%.
Screening COc1cc(/C=N/N2CCOCC2)ccc1OCc1ccc(Cl)cc1 returned Pf growth 48h 5.7%, Shiga toxin inh 81.6*, Pf growth 96h 30.3%, CHX counter 36.9* and Sm TGR inh 5.8%.
O=C(Nc1ccccc1Cl)N(Cc1nc2ccccc2c(=O)[nH]1)Cc1cccs1 was read as Pf growth 48h inconclusive, Shiga toxin inh -4.8, Pf growth 96h inconclusive, CHX counter 1.6, NS1 inh 8.8% and Sm TGR inh -12.8%.
For CCN(CC(=O)Nc1cc(S(=O)(=O)N2CCCCC2)ccc1C)Cc1ccccc1 the results were Pf growth 48h inconclusive, Pf growth 96h 11.7µM* and Sm TGR inh 6.9%.
`O=C(CSc1ccc(-c2ccco2)nn1)c1ccc(F)cc1` gave Pf growth 48h 15.1%, Shiga toxin inh active, Pf growth 96h -8.7%, CHX counter 29.1*, NS1 inh 1.4% and Sm TGR inh 20µM*.
CC(CN(C)C)C(C)(O)Cc1ccc(Cl)cc1 (stereo not drawn) was read as Pf growth 48h -4.2%, Shiga toxin inh -18.5, Pf growth 96h 2.1% and CHX counter 5.0.
Screening COc1ccc(/C=C/C(=O)NCCc2ccc(OC)c(OC)c2)cc1 returned Pf growth 48h inconclusive, Shiga toxin inh -7.8, Pf growth 96h -24.3%, CHX counter 0.9, NS1 inh -11.7% and Sm TGR inh 5.9%.
COCCn1ccc(O)c(Cc2ccc(Cl)cc2)c1=O was read as Pf growth 48h inconclusive, Shiga toxin inh 3.8, Pf growth 96h inconclusive, CHX counter -3.3, NS1 inh -5.3% and Sm TGR inh -1.8%.
COc1cc(O)c(C(CCN2CCOCC2)c2cc(OC)c(OC)c(OC)c2)c(OC)c1 (stereo not drawn) was read as Pf growth 48h inconclusive, Shiga toxin inh 4.8, Pf growth 96h inconclusive, CHX counter -6.6, NS1 inh 0.8% and Sm TGR inh -27.0%.
Screening COc1ccc(C(=O)C(CCC(CNC(C)(C)C)C(=O)c2ccc(OC)cc2)CNC(C)(C)C)cc1 (stereo not drawn) returned Pf growth 48h 7.38µM*, Shiga toxin inh -12.9, Pf growth 96h inconclusive, CHX counter -4.6, NS1 inh -1.7% and Sm TGR inh inconclusive.
For O=C(NNC(=O)c1csc(-c2cccnc2)n1)c1ccccc1 the results were Pf growth 48h inconclusive, Shiga toxin inh 18.2, Pf growth 96h 10.4µM*, CHX counter 30.2*, NS1 inh -3.9% and Sm TGR inh 2.2%.
Screening COc1ccc(-c2nnc3n2N=C(c2ccc(OC)c(OC)c2)CS3)c(OC)c1 returned Shiga toxin inh 14.7 and CHX counter -0.4.
For O=C(COc1ccc2ccccc2c1)Nc1nccs1 the results were Pf growth 48h 209.2%, Shiga toxin inh 52.0*, Pf growth 96h 17.7%, CHX counter 42.4*, NS1 inh -2.8% and Sm TGR inh 21.0%.
For CCOC(=O)c1[nH]c2ccccc2c1NC(=S)Nc1ccccc1 the results were Pf growth 48h 76.1%, Shiga toxin inh 28.4, Pf growth 96h 53.8%, CHX counter 23.0*, NS1 inh 9.1% and Sm TGR inh -33.0%.
For O=C(CSc1nnc(NC(=O)c2ccc(F)cc2)s1)NC1CCCC1 the results were Pf growth 48h 34.3%, Shiga toxin inh 3.9, Pf growth 96h -12.8%, CHX counter 0.7, NS1 inh -7.6% and Sm TGR inh 0.6%.
`O=C(CSc1ccc(F)cc1)NC12CC3CC(CC(C3)C1)C2` gave Pf growth 48h -18.4%, Shiga toxin inh 39.2, Pf growth 96h inconclusive, CHX counter 37.4* and NS1 inh -11.1%.

Screening results (PubChem BioAssay)
